Laboratory results reported in PubChem BioAssay AID602258 (National Center for Advancing Translational Sciences (NCATS), 2012).
Records with an inconclusive call do not appear. A number with no mark means an inactive call. Active and inactive are the calls of the source. The call rests on the fitted dose curve; in most records, active means well fitted activation curve with a large enough effect; inconclusive means small, poorly fitted or top-dose-only effect; inactive means no such curve, though single readings can be large or run the other way.

molecular target: Relaxin receptor 2 (Homo sapiens) (UniProt Q8WXD0); test: qHTS Assay for Agonists of the Relaxin Receptor RXFP1: RXFP2 SAR; conditions: HEK293 RXFP2 cAMP TR-FRET agonist, 30 min; series mostly up to 78.1 µM; activation: at the top concentration
Sequence (Q8WXD0 whole entry, looked up): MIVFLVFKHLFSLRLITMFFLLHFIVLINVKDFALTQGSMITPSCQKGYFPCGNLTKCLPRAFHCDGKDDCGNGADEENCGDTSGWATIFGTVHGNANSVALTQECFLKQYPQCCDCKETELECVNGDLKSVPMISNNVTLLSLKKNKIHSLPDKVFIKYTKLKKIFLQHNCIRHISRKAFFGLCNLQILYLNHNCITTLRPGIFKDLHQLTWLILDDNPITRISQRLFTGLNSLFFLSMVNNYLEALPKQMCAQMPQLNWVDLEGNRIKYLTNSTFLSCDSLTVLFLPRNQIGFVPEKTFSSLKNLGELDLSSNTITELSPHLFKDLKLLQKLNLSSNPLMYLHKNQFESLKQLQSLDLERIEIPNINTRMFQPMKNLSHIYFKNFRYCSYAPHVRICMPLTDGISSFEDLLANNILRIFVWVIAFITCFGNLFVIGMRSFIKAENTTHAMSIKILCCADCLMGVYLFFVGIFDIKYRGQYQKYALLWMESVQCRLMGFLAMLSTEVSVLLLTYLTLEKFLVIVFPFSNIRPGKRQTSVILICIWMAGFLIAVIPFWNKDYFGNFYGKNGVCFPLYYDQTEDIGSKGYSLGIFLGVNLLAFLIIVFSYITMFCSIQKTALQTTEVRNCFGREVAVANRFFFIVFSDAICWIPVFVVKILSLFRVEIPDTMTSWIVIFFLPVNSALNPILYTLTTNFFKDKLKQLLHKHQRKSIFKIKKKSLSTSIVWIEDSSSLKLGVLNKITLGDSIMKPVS
Source text: The relaxin hormone is involved in the variety of biological functions in normal tissues and diseases. The role of relaxin is well-established in female reproduction and parturition, mammary gland and endometrial development, maintenance of myometrial quiescence during pregnancy. Relaxin signaling through its G protein-coupled receptor (GPCR) RXFP1 results in ECM remodeling through regulation of collagen deposition, cell invasiveness, proliferation and overall tissue homeostasis. […] Recombinant human relaxin (rhRlx) is currently being tested in clinical trials as a protective agent in congestive heart failure, in treating severe preeclampsia, and as an anti-fibrotic agent in systemic sclerosis. Upon relaxin binding RXFP1 activation leads to the activation of adenylate cyclase (AC) via Gs. cAMP will activate PKA, which phosphorylates many signaling proteins. Thus, detection of cAMP increase is an easy and reliable indication of relaxin receptor activation. To screen for agonists of the relaxin receptor, a HEK293T cell line stably transfected with RXFP1 was used. RXFP1 activation was assayed by changes in cAMP levels as detected with a time-resolved fluorescence energy transfer (TR-FRET) cAMP detection kit. This assay measures activation of a cell expressing RXFP2, another GPCR targeted by relaxin, to determine the selectivity of compounds for RXFP1. NIH Chemical Genomics Center [NCGC] NIH Molecular Libraries Probe Production Centers Network [MLPCN] MLPCN Grant: R03 MH085705-01A1 Assay Submitter (PI): Alexander Agoulnik
This is a cell-based assay for cAMP second messenger response to screen for agonists of the RXFP2 receptor. The assay was conducted in the presence of a PDE4 inhibitor (Ro 20174). The cells were lysed and the cAMP levels were measured with a TR-FRET cAMP kit. Presence of cAMP in the cell lysate disrupts binding between the cryptate-labeled anti-cAMP and d2-labeled cAMP pair, leading to a decrease in the TR-FRET signal. Data were normalized to the controls for basal activity (buffer only) and 100% activity (29 nM porcine relaxin). The EC50 values were determined from concentration-response data modeled with the standard Hill equation 1536-well assay protocol for the HEK293 RXFP2 cAMP assay: (1) Add 3 ul HEK293 RXFP2 cell culture. 2000 cells/well in DMEM/F12, 10% FBS, 1x Pen/Strep (dispensed offline with MultiDrop Combi). (2) Incubate 16-24 hr at 37C, 5% CO2. (3) Add 1 ul 400uM Ro20174 in DPBS, 0.05% BSA, 0.005% Tween 20. (3) Add 23 nl compounds in DMSO solution. Final concentration was 0.5 - 58 uM. (4) Incubate 30 min at 37C, 5% CO2. (5) Add 1 ul cAMP-d2 in lysis buffer (HTRF cAMP HiRange kit, CisBio). (6) Add 1 ul anti-cAMP antibody-cryptate in lysis buffer (HTRF cAMP HiRange kit, CisBio). (7) Incubate 30 min at room temperature. (6) Detect the assay plate in a ViewLux plate reader (PerkinElmer) with Ex=320 nm, Em1=615 nm and Em2=665 nm. Keywords: relaxin, RXFP1, RXFP2, G-protein coupled receptor, cAMP, agonist, high throughput screening, MLSMR, MLSCN, NIH Roadmap, qHTS and NCGC

| SMILES | activation | Potency |
| --- | --- | --- |
| O=C(Nc1cccc(Cl)c1)c1ccccc1NC(=O)C1CCCCC1 | 10.8% |  |
| O=C(Nc1cccc([N+](=O)[O-])c1)c1ccccc1NC(=O)C1CCCCC1 | 9.08% |  |
| COc1ccccc1C(=O)N(C)c1ccccc1C(=O)Nc1cccc(C(F)(F)F)c1 | 1.3% |  |
| O=C(Nc1cccc(C(F)(F)F)c1)c1ccccc1NC(=O)C1CCCC1 | -2.45% |  |
| Cc1ccccc1C(=O)Nc1ccccc1C(=O)Nc1cccc(C(F)(F)F)c1 | 13.4% |  |
| O=C(Cc1ccccc1)Nc1ccccc1C(=O)Nc1cccc(C(F)(F)F)c1 | 10.8% |  |
| O=C(Nc1ccccc1C(=O)Nc1cccc(C(F)(F)F)c1)c1ccccc1Cl | 5.72% |  |
| O=C(Nc1cccc(F)c1)c1ccccc1NC(=O)C1CCCCC1 | 5.01% |  |
| O=C(Nc1cccc(C(F)(F)F)c1)c1ccccc1NC(=O)C1CC1 | 10.8% |  |
| COc1cccc(NC(=O)c2ccccc2NC(=O)C2CCCCC2)c1 | 7.76% |  |
| O=C(Nc1ccc(C(F)(F)F)cc1)c1ccccc1NC(=O)C1CCCCC1 | 20.7% |  |
| Cc1ccc(NC(=O)c2ccccc2NC(=O)C2CCCCC2)cc1 | 9.53% |  |
| COc1ccccc1C(=O)Nc1cccc(C(=O)Nc2cccc(C(F)(F)F)c2)c1 | -2.52% |  |
| COc1ccccc1C(=O)Nc1ccccc1C(=O)Nc1cccc(C(F)(F)F)c1 |  | 5.93 µM (active) |
| CSc1cccc(NC(=O)c2ccccc2NC(=O)C2CCCCC2)c1 | 7.16% |  |
| CCOc1ccccc1S(=O)(=O)Nc1ccccc1C(=O)Nc1cccc(S(=O)(=O)C(F)(F)F)c1 | -7.45% |  |
| CCOc1ccccc1-c1nc2c(C(=O)Nc3cccc(S(=O)(=O)C(F)(F)F)c3)cccc2[nH]1 | 3.33% |  |
| O=C(NCc1cccc(C(F)(F)F)c1)c1ccccc1NC(=O)C1CCCCC1 | 2.63% |  |
| CCOc1ccccc1C(=O)NCCC(=O)Nc1cccc(S(=O)(=O)C(F)(F)F)c1 | -0.921% |  |
| COCCOc1ccccc1C(=O)Nc1cccc(C(F)(F)F)c1 | 24.6% |  |

| SMILES | activation | Potency |
| --- | --- | --- |
| CCOc1ccccc1C(=O)Nc1ccccc1C(=O)Nc1cccc(C(F)(F)F)c1 |  | 9.4 µM (active) |
| O=C(Nc1cccc(Br)c1)c1ccccc1NC(=O)C1CCCCC1 | 13.2% |  |
| O=C(Nc1cccc(-c2ccccc2C(F)(F)F)c1)c1ccccc1NC(=O)C1CCCCC1 | 14.2% |  |
| CCOc1ccccc1C(=O)Nc1ccncc1C(=O)Nc1cccc(S(=O)(=O)C(F)(F)F)c1 |  | 9.4 µM (active) |
| COc1ccccc1C(=O)Nc1ccc(C(=O)Nc2cccc(C(F)(F)F)c2)cc1 | -6.5% |  |
| CC(C)(C)c1cccc(NC(=O)c2ccccc2NC(=O)C2CCCCC2)c1 | 7.45% |  |
| O=C(Nc1cccc(S(=O)(=O)C(F)(F)F)c1)c1ccccc1NC(=O)C1CCCCC1 | 33% |  |
| O=C(Nc1cccc(-c2cccc(C(F)(F)F)c2)c1)c1ccccc1NC(=O)C1CCCCC1 | 13.4% |  |
| CCOc1ccccc1C(=O)Nc1ccccc1CNc1cccc(S(=O)(=O)C(F)(F)F)c1 | 7.61% |  |
| COc1cccc(OC)c1C(=O)Nc1ccccc1C(=O)Nc1cccc(C(F)(F)F)c1 | 3.96% |  |
| CCSc1ccccc1C(=O)Nc1ccccc1C(=O)Nc1cccc(S(=O)(=O)C(F)(F)F)c1 | 13.1% |  |
| COc1ccc(C(=O)Nc2ccccc2C(=O)Nc2cccc(C(F)(F)F)c2)cc1 | 15.6% |  |
| O=C(Nc1cccc(C(F)(F)F)c1)c1ccccc1NC(=O)C1CCC1 | 8.34% |  |
| O=C(Nc1ccccc1)c1ccccc1NC(=O)C1CCCCC1 | 7.12% |  |
| COc1cccc(C(=O)Nc2ccccc2C(=O)Nc2cccc(C(F)(F)F)c2)c1 | 17.9% |  |
| O=C(Nc1cccc(C(F)(F)F)c1)c1ccccc1NC(=O)C1CCCCCC1 | 2.09% |  |
| CCOc1ccccc1C(=O)Nc1ncccc1C(=O)Nc1cccc(S(=O)(=O)C(F)(F)F)c1 | 15.6% |  |
| COc1ccccc1CNc1ccccc1C(=O)Nc1cccc(C(F)(F)F)c1 | 9.88% |  |
| O=C(Nc1ccccc1C(=O)Nc1cccc(C(F)(F)F)c1)c1cccnc1 | -3.42% |  |
| Cc1ccccc1NC(=O)c1ccccc1NC(=O)C1CCCCC1 | 8.27% |  |
